This is an account of results in PubChem BioAssay (EPA / NIEHS).

Assay [1] deals with Thyroid hormone receptor alpha (Rattus norvegicus) + Thyroid hormone receptor beta (Rattus norvegicus) (UniProt P18113+P63059). The assay is described as follows: TOX21_TR_LUC_GH3_Antagonist_Followup: Tox21 GH3 Thyroid Hormone Receptor Antagonism Luciferase Follow-Up Assay (AID 2283942). The method, boiled down:
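Luminescence read-out (ONE-Glo, 30 min at room temperature) in GH3 reporter cells challenged with 1.0 nM T3 final. Compounds ran at 92 uM to 5nM over 15 concentrations for 24 h; DMSO served as negative control and baseline.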

Assay [2] has as its target THRA (gene 7067) (UniProt P10827). The assay is described as follows: TOX21_TRA_COA_Antagonist_Followup_ratio: Tox21 Thyroid Hormone Receptor alpha Antagonism through Coactivator Recruitment Follow-Up Assay, Ratio (AID 2283953). The method, boiled down:
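We measured antagonism of T3-type coactivator recruitment using a TR-FRET ratio (emission 520 and 495 nm) between a Tb-labelled anti-GST antibody on TRα LBD (2.5 nM) and SRC-2 peptide (200 nM). Activity was scaled between DMSO and T3 wells.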

Assay [3] addresses THRB (gene 7068) (UniProt P10828). As to the kind of experiment: TOX21_TRB_BLA_Antagonist_Followup_ratio: Tox21 Thyroid Hormone Receptor beta Antagonism Beta-lactamase (BLA) Follow-Up Assay, Ratio (AID 2283958). The method, boiled down:
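Using charcoal-stripped 2% FBS medium, human TRβ-LBD/GAL4 reporter HEK293T cells received test compounds for 18 h. The endpoint is the cleaved-to-uncleaved substrate ratio (460/530 nm).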

Assay [4] is described as follows: TOX21_TRB_BLA_Antagonist_Followup_viability: Viability Assessment in the Tox21 Thyroid Hormone Receptor beta Antagonism Beta-lactamase (BLA) Follow-Up Assay (AID 2283961). The method, boiled down:
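TRβ-bla HEK293T (human TRβ LBD fused to GAL4 DBD), 3,000 cells/well, 2% charcoal-stripped FBS, phenol red-free medium; 18 h compound exposure, 37C; CellTiter-Glo 30 min RT; luminescence, loss-of-signal readout.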

Assay [5] concerns the target THRB (gene 7068) (UniProt P10828). As to the kind of experiment: TOX21_TRB_COA_Antagonist_Followup_ratio: Tox21 Thyroid Hormone Receptor beta Antagonism through Coactivator Recruitment Follow-Up Assay, Ratio (AID 2283967). The method, boiled down: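 GST-TRb LBD 5.0 nM + 0.10% BSA, compound added; fluorescein-SRC-2 peptide 200 nM, Tb-anti-GST Ab 2 nM. TR-FRET, ex 340 / em 520:495 ratio. Norm: DMSO 0%, T3 100%.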

Assay [6] deals with THRA (gene 7067) (UniProt P10827). The assay is described as follows: TOX21_TRA_COA_Agonist_Followup_ratio: Tox21 Thyroid Hormone Receptor alpha Agonism through Coactivator Recruitment Follow-Up Assay, Ratio (AID 2283948; active = hit-call score of the fitted dose curve at least 0.9, where 1 is the maximum; inactive = score below 0.9). The method, boiled down: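 Follow-up specificity assay in which TRα ligand-binding domain, expressed as a GST fusion, recruits a fluorescein-labelled SRC-2 peptide. Energy transfer from a terbium anti-GST antibody gives the acceptor/donor ratio, fitted upward relative to DMSO.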
Chain of THRA (gene 7067) (P10827 whole entry, looked up, the tested form may be a part): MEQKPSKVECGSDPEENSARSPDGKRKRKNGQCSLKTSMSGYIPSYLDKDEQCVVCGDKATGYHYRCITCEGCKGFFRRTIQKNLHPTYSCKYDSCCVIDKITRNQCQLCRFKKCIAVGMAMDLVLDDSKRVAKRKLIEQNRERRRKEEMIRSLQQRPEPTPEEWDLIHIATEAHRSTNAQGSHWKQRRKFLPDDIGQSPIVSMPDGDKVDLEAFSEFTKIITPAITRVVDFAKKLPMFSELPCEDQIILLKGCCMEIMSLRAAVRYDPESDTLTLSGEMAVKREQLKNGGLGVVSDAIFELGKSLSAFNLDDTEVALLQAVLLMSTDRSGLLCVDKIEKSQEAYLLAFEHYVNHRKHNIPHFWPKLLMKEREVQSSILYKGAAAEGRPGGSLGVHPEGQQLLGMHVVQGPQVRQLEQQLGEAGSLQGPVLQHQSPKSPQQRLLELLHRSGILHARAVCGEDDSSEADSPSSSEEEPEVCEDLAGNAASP

Assay [7] addresses THRB (gene 7068) (UniProt P10828). As to the kind of experiment: TOX21_TRB_BLA_Agonist_Followup_ratio: Tox21 Thyroid Hormone Receptor beta Agonism Beta-lactamase (BLA) Follow-Up Assay, Ratio (AID 2283954). In outline: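 Agonist mode: compounds (11-point, triplicate) incubated 18 h with HEK293T cells carrying GAL4-DBD/human TRβ-LBD and UAS-β-lactamase. Blue/green (460/530 nm) FRET ratio read after 2 h CCF4-AM loading; CellTiter-Glo viability run in the same plates.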

Assay [8] has the same target. As to the kind of experiment: TOX21_TRB_COA_Agonist_Followup_ratio: Tox21 Thyroid Hormone Receptor beta Agonism through Coactivator Recruitment Follow-Up Assay, Ratio (AID 2283963; active = hit-call score of the fitted dose curve at least 0.9, where 1 is the maximum; inactive = score below 0.9). In outline: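 GST-TRb LBD 5.0 nM + 0.10% BSA + cpd; add fluorescein-SRC-2 200 nM / Tb anti-GST Ab 2 nM; TR-FRET ex 340, em 520:495; norm DMSO 0%, T3 100%.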
For assay [9], the target named is Retinoic acid receptor RXR-alpha (Homo sapiens) (UniProt P19793). The assay is described as follows: TOX21_TR_RXR_BLA_Agonist_Followup_ratio: Tox21 Thyroid Hormone Receptor beta Retinoid X Receptor alpha (RXRa) Agonism Beta-lactamase (BLA) Follow-Up Assay, Ratio (AID 2283968). The method, boiled down:
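Agonism is scored as an increase in the 460:530 nm beta-lactamase substrate ratio over DMSO in RXRa-UAS-bla HEK293T cells exposed for 16 h to 11 compound concentrations.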

Assay [10] can be described thus: TOX21_PR_LUC_Followup_Agonist_viability: Viability Assessment in the Tox21 HEK293 Progesterone Receptor (PR) Agonism Luciferase Follow-Up Assay (AID 2283941).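 Also: loss of signal means cytotoxicity so actives lower viability.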 The method, boiled down:
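Seeding: HEK293-PR-A-luc, 3,000 cells/well, 5 h at 37C. Treatment: compound in DMSO, 16 h, 37C. Read: CellTiter-Glo ATP luminescence, signal loss taken as lower viability.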

Results filed as inconclusive are left out. The source made the active and inactive calls. The calls were made as follows, unless noted: active = hit-call score of the fitted dose curve at least 0.9, where 1 is the maximum; inconclusive = response in the unintended direction; inactive = score below 0.9.

Chain of THRB (gene 7068) (P10828 whole entry, looked up, the tested form may be a part): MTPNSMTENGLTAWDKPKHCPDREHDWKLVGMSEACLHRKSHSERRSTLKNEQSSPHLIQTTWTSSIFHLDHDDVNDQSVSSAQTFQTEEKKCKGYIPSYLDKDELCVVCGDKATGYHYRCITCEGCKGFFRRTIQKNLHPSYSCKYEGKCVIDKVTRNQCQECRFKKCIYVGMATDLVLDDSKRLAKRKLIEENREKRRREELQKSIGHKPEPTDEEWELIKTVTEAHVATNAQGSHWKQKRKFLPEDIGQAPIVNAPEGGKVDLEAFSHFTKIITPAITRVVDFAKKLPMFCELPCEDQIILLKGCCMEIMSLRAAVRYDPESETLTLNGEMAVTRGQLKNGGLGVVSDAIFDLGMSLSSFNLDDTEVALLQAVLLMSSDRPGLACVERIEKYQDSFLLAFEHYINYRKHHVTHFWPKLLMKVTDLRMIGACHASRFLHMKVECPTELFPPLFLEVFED
Chain of Retinoic acid receptor RXR-alpha (Homo sapiens) (P19793 whole entry, looked up): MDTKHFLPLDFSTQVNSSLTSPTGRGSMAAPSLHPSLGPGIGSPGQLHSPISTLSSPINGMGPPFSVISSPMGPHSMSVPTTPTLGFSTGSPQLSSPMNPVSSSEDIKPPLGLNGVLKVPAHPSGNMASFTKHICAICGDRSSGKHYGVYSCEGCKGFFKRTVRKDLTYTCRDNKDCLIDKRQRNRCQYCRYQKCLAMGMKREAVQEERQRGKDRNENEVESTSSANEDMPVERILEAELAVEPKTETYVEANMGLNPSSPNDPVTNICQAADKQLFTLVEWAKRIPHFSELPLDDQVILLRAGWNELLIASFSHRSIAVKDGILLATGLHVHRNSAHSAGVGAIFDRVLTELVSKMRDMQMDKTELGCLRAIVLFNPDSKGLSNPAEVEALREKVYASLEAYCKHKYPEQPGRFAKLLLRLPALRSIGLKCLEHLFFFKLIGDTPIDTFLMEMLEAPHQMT

For the molecule `COc1cc(C(=O)NC2CCN(C)CC2)ccc1Nc1ncc2c(n1)N(C1CCCC1)CC(F)(F)C(=O)N2C`, the half-maximal activity concentration (AC50) – broadly, the midpoint of the concentration-response curve, whichever way the signal moves – in [1] is 16.4 µM (active); in the assay with THRB (gene 7068) [3] it was 3.69 µM (active); in assay [4], 46.7 µM (active). The outcome with THRA (gene 7067) [2] and with THRB (gene 7068) [5] was inactive.
On to `O=C1O[C@H]([C@@H](O)CO)C(O)=C1O`, for which the outcome (in the assay with THRA (gene 7067) [6]; with THRB (gene 7068) [7]; in the assay with THRB (gene 7068) [8]; in assay [9]) was inactive.
As for `C[C@]12CC[C@@H]3c4ccc(O)cc4CC[C@H]3[C@@H]1CCC2=O`, the molecule was called inactive in [10].
On the same count and under the same terms, as for `Cc1ccc2oc(CN(Cc3ccccc3)C(=O)Nc3c(F)cc(F)cc3F)c(-c3ccc(Cl)cc3)c2c1`, the entry is “inactive”; as for `O=C(O)Cc1cc(I)c(Oc2ccc(O)c(I)c2)c(I)c1`, “inactive”.
